# Data taken from PubChem BioAssay (NCI).
# “And” between values parts separate entries of the source, which are not always exact repeats. Identical values can stand only once. The panel holds about 83,000 compounds, 20% with a hit somewhere; the sample as a whole holds those more often.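 A percent growth of 40 corresponds to 60% growth inhibition; 0 means no net growth; -100 means all cells died. Active threshold: below 10.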 The source made the active and inactive calls.
# Tested on: EKVX NSCLC
# Assay: NCI-60 one-dose screen, 48 h (100 = growth as untreated, 0 = no growth, -100 = all killed)
# Details: 10 µM unless noted
# Method: Growth inhibition of the EKVX human Non-Small Cell Lung tumor cell line is measured as a screen for anti-cancer activity. Cells are grown in 96 well plates and exposed to the test compound for 48 hours. Compounds are tested at a single concentration, which is 10^-5 M for most compounds. The reported endpoint is percent growth (GI% or GIPRCNT), where numbers from 0 - 100% represent growth inhibition, and numbers from -100% - 0 represent cell death. For example, a value of 40 represents 60% growth inhibition. A value of 0 means no net growth occurred over the course of the experiment. A value of -40 indicates 40% of cells at the beginning of the experiment died by the end of the experiment. A value of -100 means all cells are dead at the end of the experiment.
# NCI-60 Human Tumor Cell Lines Screen was performed using the standard one-dose NCI protocol, which is described in more detail at https://dtp.cancer.gov/discovery_development/nci-60/default.htm.
# Compounds with GIPRCNT values below 10 were considered active. Activity score was based on GIPRCNT using the following formula: […]
# Score is 0 for GIPRCNT values of 100 or above, 50 for GIPRCNT values of 0, and 100 for GIPRCNT values of -100.
row,Compound,growth
1,Cc1cc(N(CCCl)CCCl)ccc1C=Nc1ccc(-c2csc(-c3ccccc3)n2)cc1,111% (inactive)
2,CC1=C([Te]c2ccccc2)C(=O)c2ccccc2C1=O,-38.6% (active)
3,CC(C)COC(=O)Cc1ccccc1,109% (inactive)
4,CC[C@@H](C)C(=O)O[C@H]1[C@H](O)[C@H]2[C@@H](CN3C[C@@H](C)CC[C@H]3[C@@]2(C)O)[C@@H]2C[C@]34O[C@]5(O)[C@@H](OC(=O)[C@@](C)(O)CC)CC[C@@]3(C)[C@@H]5[C@@H](OC(C)=O)[C@@H](OC(C)=O)[C@H]4[C@@]21O,93.7% (inactive)
5,C[C@]12CC[C@H](O)C[C@@H]1CC[C@@H]1[C@@H]2CC[C@]2(C)OC(=O)CC[C@@H]12,89% (inactive)
6,COC(=O)[C@@H](C)C[C@H](Cc1ccccc1)NC(=O)c1cccc([C@@H](C[C@H](C(C)C)N(C)C(=O)[C@@H](NC(=O)[C@H]2CCCCN2C)C2CC2)OC(C)=O)n1,54.6% (inactive)
7,CC[C@H](CC[C@@H](C)[C@H]1CC[C@H]2[C@@H]3CC[C@H]4C[C@]5(CC[C@]4(C)[C@H]3CC[C@]12C)OO[C@](C)(C(F)(F)F)O5)C(C)C,96.2% (inactive)
8,O=C/C=C/c1ccco1,100% (inactive)
9,Nc1ccc(S(=O)(=O)F)cc1,112% (inactive)
10,Cc1ccc(N2CCN(CCC#N)CC2)cc1,95.5% (inactive)
11,Clc1ccc(COC(Cn2ccnc2)c2ccc(Cl)cc2Cl)c(Cl)c1 (stereo not given),48.6% (inactive) and 59.2% (inactive)
12,CN(C)c1ccc(C=C2C(=O)NC(=O)NC2=O)cc1,92.4% (inactive)
13,CCCCCCCCCCCCCCCC[N+](C)(C)Cc1ccccc1,15.8% (inactive) and -27.6% (active)
14,CC(=O)c1cccc(S(=O)(=O)F)c1,98.8% (inactive)
15,C=C[Se]CC(=O)/C=C/c1ccccc1,70.4% (inactive)
16,C[C@]12CC[C@H]3[C@@H](CC=C4c5nc(-c6ccc(Br)cc6)sc5CC[C@@]43C)[C@@H]1CC[C@@H]2O,109% (inactive)
17,CSc1cc(/C=C(\C)[C@@H]2C[C@@H]3O[C@]3(C)CCC[C@H](C)[C@H](O)[C@@H](C)C(=O)C(C)(C)[C@@H](O)CC(=O)O2)n(CCNC(=O)OC(C)(C)C)n1,78.3% (inactive)
18,C[C@]12C[C@H](c3ccoc3)OC(=O)[C@H]1CC[C@@]1(C)[C@@H]2[C@H]2C=C[C@]1(O)C(=O)O2,95.4% (inactive)
19,C[C@@]12CCCc3coc(c31)C(=O)c1cc3c(cc12)C(=O)C1=C(NCCS1(=O)=O)C3=O,11.1% (inactive)
20,COc1ccc2c(c1)c(-c1nc(-c3cn(C)c4ncccc34)cs1)cn2CCCCN1CCOCC1,60.2% (inactive)

row,Compound,growth
1,CNC(=O)O/N=C(\SC)C(=O)N(C)C,112% (inactive)
2,CC1=CC(=Nc2ccc(N(CCCl)CCCl)cc2)C=C(C)C1=O,70.6% (inactive)
3,c1ccc2c(c1)sc1ccccc12,93.6% (inactive)
4,N[C@@H](CCC(=O)CCl)C(=O)O,101% [20 µM] (inactive)
5,Cc1cc(Br)c([N+](=O)[O-])cc1[N+](=O)[O-],103% (inactive)
6,CO/N=C1\CC[C@]2(C)[C@H]3CC[C@]4(C)C(=O)CC[C@H]4[C@@H]3C[C@@H]3SC(N)=N[C@@]32C1,91.8% (inactive)
7,COc1ccc(C(C#N)C(C)=O)cc1 (stereo not given),108% (inactive)
8,O=C(CCCN1CCC2(CC1)C(=O)NCN2c1ccccc1)c1ccc(F)cc1,57.6% (inactive) and 80.6% (inactive)
9,COC(=O)CCP(CCC(=O)OC)c1ccccc1,93.9% (inactive)
10,O=P1(N(CCCl)CCCl)NCCCO1 (stereo not given),101% (inactive)
11,C=C1C(=O)OC2CC3(C)OC3C3OC3C3=CC(OC3=O)C12 (stereo not given),111% (inactive)
12,O=NN1CCCCC1,126% (inactive)
13,COC12CC3C4=CCOC5CC(=O)N6c7ccccc7C1(CCN2C4)C6C53 (stereo not given),117% (inactive)
14,CC12CCC3C(CCC4CC(O)CCC43C)C1CCC2=O (stereo not given),73.4% (inactive)
15,C[C@]12CCC3[C@@H](C[C@@H]4SC(Nc5ccccc5)=N[C@@]45CC(=O)CC[C@]35C)[C@@H]1CCC2=O (stereo not given in full),49.4% (inactive)
16,C#Cc1cccc(Nc2nc(Cl)nc3cc(NC(=O)CF)ccc23)c1,71.4% (inactive)
17,C[C@]12CC[C@H]3[C@@H](C[C@@H]4SC(Nc5ccccc5)=N[C@@]45C/C(=N/O)CC[C@]35C)[C@@H]1CCC2=O,86.6% (inactive)
18,CCCC1CCCCC12C(=O)NC(=O)NC2=O (stereo not given),85.6% (inactive)
19,C[C@]12CCC(=O)C[C@@H]1CC[C@@H]1[C@@H]2CC[C@]2(C)[C@@H](OC(=O)N(CCCl)N=O)CC[C@@H]12,69.9% (inactive)
20,COc1ccc(O)c2c(=O)c3c(OC)cc4c(c3oc12)[C@@H]1C=CO[C@@H]1O4,6.71% (active)
